Compound activity from PubChem BioAssay.
In the library only some 1.2% were active in any assay of this set; here they are far more common.
KCNH2 3.1 block: KCNH2 3.1 (human) potassium channel inhibition | U2OS KCNH2 3.1, thallium flux FluxOr; stronger effect = lower value | activity change, % (tested at about 1.8 µM) | actives 0.95% (n = 340,000) | AID 720553;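 active means maximum activity change below -70%; inconclusive means maximum activity change from -70% to -50%; inactive means maximum activity change above -50%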;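 further: thallium influx rate constant from kinetic fluorescence after stimulation buffer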
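Thallium flux read-out: FluxOr dye with Red40 quencher in HBSS/HEPES, 45 min at RT. Rate constants from kinetic reads were normalized to positive and negative DMSO controls. Cells: U2OS virally expressing the 3.1 isoform.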
KCNH2 WT inh: inhibitors of human wildtype KCNH2 potassium channel; actives 0.37% (n = 340,000); U2OS, BacMam KCNH2, thallium flux FluxOr; stronger effect = lower value; activity change, % at 1.84 µM; Q12809;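 active means maximum activity change below -70%; inconclusive means maximum activity change between -70% and -50%; inactive means maximum activity change above -50%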
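U2OS cells were transduced with wild-type KCNH2 virus (2.03 x 10^8 / mL) for 4 h at room temperature, then cultured overnight at 37 C. Thallium flux was read with FluxOr dye. Rate constants were normalized to DMSO controls.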
Tb PGK inh: blocks T. brucei phosphoglycerate kinase. PGK/GAPDH coupled, Kinase-Glo luminescence, 60 min. P07378. actives 0.043% (n = 380,000). Potency, µM (titrated, usually from 57.5 µM), for the others: top-dose activity change, negative = inhibition, most hits filed as inhibitors; further: potency means the concentration at half of the fitted maximal effect; nearly all actives have a fitted effect of over 60% in size
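Luminescent ATP detection (Kinase-Glo Plus) follows a 60-minute room-temperature incubation, with wells lacking PGK as controls. Buffer: 100 mM TEA (pH 7.6), 5 mM MgCl2, 0.01% Tween-20. Coupling enzyme GAPDH (100 nM final) supplies unstable 1,3-BPG in-well.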
KAT2A inh: blocks human GCN5L2 histone acetyltransferase. Q92830. GCN5L2 HAT assay, ThioGlo1 CoA-SH fluorescence. Potency, µM (doses to about 58.9 µM), for inactives: at the highest dose activity change, negative = inhibition, usual class: inhibitors. actives 0.21% (n = 390,000). AID 504327; further: potency means the concentration at half of the fitted maximal effect
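Titration-based screen in which CoA formation is detected via maleimide probe ThioGlo1 (50uM) turning fluorescent on thiol reaction; substrates H3(1-25) 75uM and acetyl-CoA 70uM, GCN5L2 20nM, 20 min incubation at room temperature.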
RGS4 inh: inhibitors of human regulator of G protein signaling 4; actives 0.039% (n = 390,000); Potency, µM (titrated, usually from 114 µM), without a hit: at the top dose activity change, negative = inhibition, usual class: inhibitors; Transcreener GDP fluorescence polarization, RGS4-accelerated GTP hydrolysis; AID 504845; P49798; further: potency means the concentration at half of the fitted maximal effect; nearly all actives have a fitted effect of over 75% in size
Target sequence (P49798 whole entry, looked up): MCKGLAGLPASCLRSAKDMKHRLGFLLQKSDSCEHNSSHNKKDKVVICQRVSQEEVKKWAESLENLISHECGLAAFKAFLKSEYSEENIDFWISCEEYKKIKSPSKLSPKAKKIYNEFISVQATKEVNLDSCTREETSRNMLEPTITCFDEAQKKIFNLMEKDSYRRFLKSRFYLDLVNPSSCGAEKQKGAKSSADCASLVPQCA
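MLSMR compounds (23 nl, pin-transferred) preincubated 10 min at room temperature with a 500nM (2x) first reagent, then RGS4 at 900nM (2x) plus Transcreener GDP mix added; fluorescence polarization (620/688 nm) read before and after 90 min at 30 °C.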
Pin1 inh: human Pin1 inhibition; Potency, µM (titrated, usually from 115 µM), without a hit: at the highest dose activity, negative = inhibition, actives largely listed as inhibitors; Pin1 FP peptide displacement, HiFluor488, 10 min; actives 0.009% (n = 390,000); AID 504891; active means well fitted inhibition curve with a large enough effect in the polarisation, with a control signal flat, not every such curve was filed as active; inconclusive means small, poorly fitted or top-dose-only effect, or effect the other way, or a change in a side signal; inactive means no such curve, though single readings can be large or run the other way; the % refers to the polarisation; further: potency means the concentration at half of the fitted maximal effect
Target sequence (Q13526 whole entry, looked up): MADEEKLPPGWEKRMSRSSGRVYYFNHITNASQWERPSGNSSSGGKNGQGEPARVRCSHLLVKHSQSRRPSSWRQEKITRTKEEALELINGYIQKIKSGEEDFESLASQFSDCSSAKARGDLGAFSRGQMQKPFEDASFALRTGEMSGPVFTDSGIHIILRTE
* = called active by the depositor; i = inactive; ? = inconclusive; · = not tested or not shown. Unless noted, the call rests on the fitted dose curve; in most records, active means well fitted curve in the direction sought with a large enough effect; inconclusive means small, poorly fitted or top-dose-only effect, or another doubt; inactive means no such curve, though single readings can be large; an effect the other way counts as inactive or inconclusive. On the % scale 0 is the no-effect control and ±100 the full control effect.

SMILES	KCNH2 3.1 block	KCNH2 WT inh	Tb PGK inh	KAT2A inh	RGS4 inh	Pin1 inh
O=[N+]([O-])c1cccc(OCCN2CCC(Cc3ccccc3)CC2)c1	-70.5*	4.5	-9.6%	-7.2%	-6.6%	?
CCCCCc1c2c(cc(O)c1C(=O)O)OC(=O)c1c(cc(OC)cc1C(=O)CCCC)O2	-4.5	-6.9	-10.4%	?	-40.0%	17.8µM*
OC(CN1CCCCC1)CN(c1ccccc1)c1ccccc1 (configuration not stated)	-183.2*	38.0	-10.0%	-4.4%	11.2%	3.9%
CCOC(=O)c1cccc(NC(=O)CCc2c(C)nn(-c3ccc(N4CCCCC4)nn3)c2C)c1	·	·	i	-12.7%	29.6%	1.9%
CCCCOP(=O)(OCCCC)C1(NS(=O)(=O)c2ccccc2)C=CC(=O)c2ccccc21 (configuration not stated)	-81.8*	-12.0	-7.0%	-7.6%	-46.1%	1.0%
Cc1ccc(N(CC(C)C)S(=O)(=O)c2nnc(NC(=O)c3cccs3)s2)cc1	·	·	-1.6%	-3.3%	-30.4%	-2.2%
COc1ccc(NC(=O)c2cccc(N3CCCS3(=O)=O)c2)cc1OC	·	·	-0.6%	-3.7%	6.9%	3.7%
CCn1nc(C)c(CN2CCC(C(=O)Nc3cccc(-c4cccc(F)c4)c3)CC2)c1C	-78.4*	?	9.0%	-6.8%	14.9%	0.6%
COc1ccc(CN(CCc2ccccc2)Cc2ccccc2)cc1OC	-82.1*	-22.8	-3.9%	-0.8%	25.0%	?
C=C(C)C(=O)Nc1cccc(C2=NOC3(C2)C[C@@H](C(N)=O)N(C(=O)CC(c2ccccc2)c2ccccc2)C3)c1 (some centres not stated)	-27.6	-3.2	8.91µM*	-7.5%	3.7%	-4.5%
CC(C)(C)c1ccc(C(=O)N2CCC3(CC2)NCCc2[nH]cnc23)cc1	4.1	-4.6	-1.0%	-4.8%	-4.1%	-17.7%
CN(C)CCNc1oc(COc2ccc(-c3ccccc3)cc2)nc1C#N	-72.3*	36.9	-2.1%	-1.2%	-7.7%	4.3%
CN1CCC2(CC1)CCN(C(=O)c1ccncc1)CC2	·	·	·	19.9%	·	·
Cc1ccc(S(=O)(=O)c2nnn3c2nc(Nc2cccc(C)c2)c2ccccc23)cc1	10.1	20.4	-5.9%	-12.0%	-10.0%	-1.8%
CC(=O)c1ccc(N2CCN(c3ccc(C(F)(F)F)cn3)CC2)cc1	-200.0*	-138.8*	14.7%	1.6%	-19.4%	22.0%
O=C(Nc1ccccc1)N1CC[C@@]2(CCCN(C(=O)c3csnn3)C2)C1	·	·	·	-1.1%	·	·
CCCCN(CC)CCCNC(=O)c1sc2nc(C)cc(C)c2c1-n1cccc1	·	·	-1.1%	-13.1%	-22.3%	7.2%
O=C(CCCC[C@@H]1SC[C@H]2NC(=O)N[C@H]12)Nc1ccc(C(=O)O)cc1	·	·	·	-4.1%	·	·
COc1ccc2oc(C(=O)c3ccccc3)c(NC(=O)CN3CCN(C)CC3)c2c1	-4.7	6.2	-1.9%	-10.8%	6.2%	-1.0%
Brc1ccccc1/C=N/Nc1ccc2ccccc2n1	-41.6	2.6	-4.9%	-3.7%	-17.2%	21.0%
CCOc1ccc(CN(C)CC(=O)NCc2ccc(F)cc2)cc1	-103.2*	?	·	-0.9%	-1.4%	6.0%
OC(CN1CCCCCC1)CN(c1ccccc1)c1ccccc1 (configuration not stated)	?	50.8	-2.6%	0.3%	15.4%	4.7%
O=C(Nc1nc2ccccc2[nH]1)c1ccccc1F	11.5	-3.1	8.91µM*	?	-14.4%	-1.4%
COc1ccc2c(c1)c1c(c(=O)n(-c3cccc(C)c3)c(=O)n1Cc1cccc(Cl)c1)n2C	·	·	-5.5%	0.2%	6.6%	-1.6%
